Assay results taken from the supplement of paper PMC10338343.

These sequences were tested on EfPiwi piRISC loaded with L1MC piRNA (26 nt) (assay: pre-steady-state target cleavage rate (min^-1); auxiliary factor: none (no Gtsf1); guide: L1MC piRNA 5'p-UAACUAAAUACUAUGCAAGCUGUAGG; MIWI and MILI are mouse PIWI proteins and EfPiwi is from a freshwater sponge; tags in brackets are library labels; higher = faster piRNA-guided slicing of the target).
In short: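 Sequencing of uncleaved targets, normalised to depth and to weakly complementary targets, was the readout of this Cleave-'n-Seq assay. A transcribed, DNA-blocked target RNA library (0.1 nM) was mixed with 1 nM active affinity-purified piRISC carrying one synthetic guide, with or without 500 nM GTSF1 partner protein, in HEPES–potassium acetate buffer at 33 °C for 0–8 or 0–960 min. Three trials were pooled, k3 was capped at 0.0001 min^-1, and a burst-and-steady-state fit gave the pre-steady-state cleavage rate.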

Sequence | pre-steady-state target cleavage rate
UCCUGGAUGUCGAUGCAUCGUAUUUAGUUA | < 0.0001
UCCUGGAACAGCUUCCAUAGUAUUUACUUA | < 0.0001
UCCUGGAUGUCGAACGUAUCUAUUUAAUUA | < 0.0001
UCCUGGAUGUCGAACGAUAGUAUUUAGAAA [g4:g14:cont:t1A] | < 0.0001
UCCUGGAUGAGCUUGCAUCAGUAUUUAGUUA | < 0.0001
UCCUGGAUGUCGAACGUAUCUAUCUUAGUUA | < 0.0001
UCCUCCUACAGGAAGCAUAGUAUUUACAAA | < 0.0001
UCCUGGAUGUCGAACGUAUGUUAUUAGUUA | < 0.0001
UCCUGGAUGUCCUUCCAUAGUAAUUAGUUA | < 0.0001
UCCUGGAUGUCGUUGCAUAGUAUAUAGAUA | < 0.0001
UCCUGGAUGUCGAAGCAUAGUAUUUAGCUA | < 0.0001
UCCUGGAUGUCGAACGUUAAUAUUUAGUUA | < 0.0001
UCCUGGAUGUCGUUGCAUAGUUUUAGUUA | < 0.0001
UCCUGGAUGUCGAAGAAUAGUAUUUAGUUA | < 0.0001
UCCUGGAUGUCGUUGCAUAGAUAUUAGUUA | < 0.0001
UCCUGGAUGUCGUUGCAUAGUAUUUAUUA | < 0.0001
UCCUGCUACAGCUUGCAUACAUAAAUCAAA [g12:g25:cont:t1A] | < 0.0001
UCCUGGAUGUCGAACGUUAGUAUUUAGAUUA | < 0.0001
UCCUGGUACAGGAUGCAUAGUAUUUUCAAA | < 0.0001
UCCUGGAUGUCGAUGCAUAGAAAUUAGUUA | < 0.0001
UCCUGGAUGUCGAAGCAUAGUUUUUAGAUA | < 0.0001
UCCUGGAUGUCGAAGCAUAGUAUAUACUUA | < 0.0001
UCCUGGUACAGCUUGCAAUCAUAAAUCAAA [g14:g24:cont:t1A] | < 0.0001
